Results on 36 compounds are retold here after PubChem BioAssay.

The target in the first assay is Focal adhesion kinase 1 (Homo sapiens) (UniProt Q05397). The assay is described as follows: PTK2 protein binding on printed compound slides – biochemical, small-molecule microarray, 635/667 nm fluorescence, BSA, DTT, primary screen (AID 1130).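 Note: composite of spot emission at 667 nm and signal to noise over triplicate slides.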 Particulars: 635 nm fluorescence, higher = more signal.
Focal adhesion kinase 1 (Homo sapiens), sequence (Q05397 whole entry, looked up): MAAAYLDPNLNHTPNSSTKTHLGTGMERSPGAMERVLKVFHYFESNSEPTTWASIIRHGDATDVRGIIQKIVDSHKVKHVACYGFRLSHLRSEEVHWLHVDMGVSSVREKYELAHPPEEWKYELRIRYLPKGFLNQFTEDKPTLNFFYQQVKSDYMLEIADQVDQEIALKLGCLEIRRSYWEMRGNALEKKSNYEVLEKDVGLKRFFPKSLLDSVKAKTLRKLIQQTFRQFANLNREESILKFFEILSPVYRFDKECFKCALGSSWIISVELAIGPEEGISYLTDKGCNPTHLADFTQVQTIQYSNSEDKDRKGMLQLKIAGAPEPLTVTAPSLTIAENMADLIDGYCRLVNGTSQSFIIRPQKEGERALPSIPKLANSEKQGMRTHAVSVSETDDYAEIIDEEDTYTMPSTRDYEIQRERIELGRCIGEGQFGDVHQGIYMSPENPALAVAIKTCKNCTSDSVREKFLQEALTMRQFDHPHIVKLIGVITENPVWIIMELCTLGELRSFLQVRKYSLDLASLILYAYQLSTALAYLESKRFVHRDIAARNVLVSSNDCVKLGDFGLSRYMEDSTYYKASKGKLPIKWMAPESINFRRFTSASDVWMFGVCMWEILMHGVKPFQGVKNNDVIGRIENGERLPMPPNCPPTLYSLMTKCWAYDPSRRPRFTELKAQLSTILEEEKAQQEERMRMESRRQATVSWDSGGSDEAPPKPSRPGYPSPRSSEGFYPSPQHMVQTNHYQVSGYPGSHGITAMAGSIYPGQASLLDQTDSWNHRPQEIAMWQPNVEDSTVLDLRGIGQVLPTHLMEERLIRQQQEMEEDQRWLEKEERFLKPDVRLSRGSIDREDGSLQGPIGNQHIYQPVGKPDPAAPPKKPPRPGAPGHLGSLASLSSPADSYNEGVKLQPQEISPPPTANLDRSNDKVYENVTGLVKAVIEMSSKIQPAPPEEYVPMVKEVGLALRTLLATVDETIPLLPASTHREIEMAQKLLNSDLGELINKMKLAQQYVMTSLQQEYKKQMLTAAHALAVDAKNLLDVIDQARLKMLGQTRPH
For `Cc1ccc(S[C@]2(C(=O)NCCCN(C)C)CC(=O)N(Cc3ccccc3)[C@@H]2c2ccc(CO)cc2I)cc1`, the composite z-score was found to be 0.152.
In turn, `COc1ccc([C@H]2C[C@H]3C(Br)=C[C@]2(OC)C(=O)[C@]32CO2)cc1` gave a composite z-score of -0.458.
`COC(=O)[C@H]1[C@@H]2COc3ccccc3[C@H]2N[C@H]1C(=O)OC` yielded a composite z-score of 0.404.
As to `C=CC[C@]1(C(N)=O)N=C(c2ccc(OCCCO)cc2)O[C@H]1c1ccccc1CN=[N+]=[N-]`, the composite z-score stood at 0.409.
Still for that read-out and setting: next, `CC(C)[Si](OCC[C@H]1O[C@]2(C(=O)N(Cc3ccccc3)c3ccccc32)[C@@H](C)[C@@H]1[Si](C)(C)O)(C(C)C)C(C)C`: 0.104; `CC(C)[Si](OCCCNS(=O)(=O)c1ccc(Br)cc1)(C(C)C)C(C)C`: 0.339.
On the same count and under the same terms, next, `C=CCOC(=O)[C@@H]1[C@H]2C(=O)O[C@H](c3ccccc3)[C@H](c3ccccc3)N2[C@H](c2ccc(OCCOC(=O)[C@H]3C[C@H]4C(=O)N[C@@H](CCCCNC(C)=O)C(=O)N4[C@H]3c3ccc(O)cc3)cc2)[C@@]12C(=O)Nc1ccc(I)cc12`: -0.145; `C[C@]1(C(=O)NCCN2CCOCC2)c2ccccc2C(=O)N(Cc2ccccc2)[C@H]1c1ccc(CO)cc1`: -0.43.
In turn, `C=CCN(C(=O)C1N(c2ccc(CCO)cc2)C(=O)C2C(C(=O)O)C3C=CC21O3)C(C)(C)C` (configuration not stated) returned a composite z-score of -0.612.
On the same count and under the same terms, the figure for `CCOC(=O)C[C@H]1[C@H](OC(=O)Cc2ccc3c(c2)OCO3)[C@@H](NC(=O)c2ccc3ccccc3c2)c2cc(OCCCO)ccc2N1C(=O)Cc1ccc(OC)cc1` is 0.211.
On the same count and under the same terms, next, `COc1ccc([Si](C)(C)[C@H]2[C@H](CCO)O[C@@]3(C(=O)N(Cc4ccc(N5CCCCC5=O)cc4)c4ccccc43)[C@@H]2C)cc1`: 0.0098.
The same measure, in the same setting: next, `COc1cc(CO)cc(I)c1O[C@H]1C=C(C(=O)NCCO)C[C@@H](N(CC2CCCCC2)C(=O)c2cc3ccccc3oc2=O)[C@@H]1O`: -0.071; `COC(=O)C1=CC(c2ccc(CO)cc2)=CC(C2CC2)N(Cc2sc3ccccc3c2Cl)C=C1C(=O)OC` (configuration not stated): 1.46.
As to `CSCC[C@@H]1NC(=O)CC=C[C@@H](C)COC(=O)[C@H](CCSC)NC(=O)CC=C[C@@H](C)COC1=O`, the composite z-score is -0.388.
Compound `COC(=O)[C@@]1(Cc2ccc(OC)cc2)[C@H]2c3cc(C(=O)N(C)C)n(CCc4ccc(OC)c(Br)c4)c3C[C@H]2CN1C(=O)c1ccccc1` displayed a composite z-score of 2.29.
`COCC(=C=CC[C@H](O)c1ccc(OCCO)cc1)C[C@H](O)c1ccccn1`: the composite z-score is -0.389.
On the same count and under the same terms, next, `O=C(NCc1ccccc1)[C@@]1(Cc2ccccc2)COC(c2ccc(OCCCO)cc2)=N1`: 0.773; `CO[C@@H]1COC(=O)[C@H](C)NC(=O)CC=C[C@@H](C)[C@H](OC)COC(=O)[C@H](C)NC(=O)CC=C[C@H]1C`: 0.0533.
For `CCCC=C(CCC)[C@@H](NS(=O)(=O)c1ccc(C(F)(F)F)cc1)c1ccc(-c2ccccc2)cc1`, the composite z-score stood at 0.998.
Still for that read-out and setting: next, `CC(C)(C)OC(=O)CC[C@]1(C(=O)N2CCCCC2)N=C(c2ccc(OCCCO)cc2)O[C@H]1c1ccccc1`: 0.717; `CC(=O)NCCCC[C@@H]1NC(=O)[C@@H]2C[C@H](C(=O)NCCCCCNC(=O)CS)[C@H](c3ccc(O)cc3)N2C1=O`: -0.295.
In turn, `C=CCC(OC(C)=O)[C@@H]1[C@@H](N(Cc2ccc(-c3cccc(C(F)(F)F)c3)o2)C(=O)Cc2ccc(F)cc2)c2cc(OCCCO)ccc2N1C(=O)c1ccc(-c2ccccc2)cc1` (some centres not stated) had a composite z-score of -0.131.
Still for that read-out and setting: next, `CO[C@]12C=C(Br)[C@@H](C[C@@H]1c1ccccc1)[C@@]1(CO1)C2=O`: -0.259.
As for `COCCOC(=O)N1C(=O)[C@@]2(c3cc(C#CCC(C(=O)OC)C(=O)OC)ccc31)[C@H](c1ccccc1OCCO)N1[C@H](c3ccccc3)[C@H](c3ccccc3)OC(=O)[C@H]1[C@@H]2C(=O)N1CCCCCCC1`, the composite z-score was 0.384.
As for `CCOC(=O)C1=CC[C@@H](c2ccccc2)N(S(=O)(=O)c2ccc(C)cc2)[C@H]1C`, the composite z-score amounted to 0.147.
Turning to `O=C1c2ccccc2[C@](Cc2ccccc2I)(C(=O)NCC(F)(F)F)[C@H](c2ccc(CO)cc2)N1Cc1ccccc1C(F)(F)F`, the composite z-score is 0.857.

In the next assay the test system is Fibrinogen (Alexa647-labelled). The assay is described as follows: Alexa647-fibrinogen binding to printed small molecules – biochemical, small-molecule microarray, 635/667 nm fluorescence, artefact control for SMM control-protein annotation, profiling panel (AID 1131).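 Note: z-score merges 667 nm fluorescence with per-spot signal-to-noise over triplicate slides.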 The note with it: fibrinogen-A647 binding fluorescence, higher = more signal.
Compound `CCCC=C(CCC)[C@@H](NS(=O)(=O)c1ccc(-c2ccccc2)cc1)c1ccc(C(=O)OC)cc1` came in with a composite z-score of -0.285.
Same read-out and setting: the figure for `COc1ccc([Si](C)(C)[C@@H]2[C@@H](CC(=O)N(CCO)Cc3ccccc3)O[C@]3(C(=O)N(Cc4cccc(N5CCC5=O)c4)c4ccccc43)[C@H]2C)cc1` is -0.0806.
Same read-out and setting: next, `CCC1=C2CN(Cc3ccccc3Br)[C@@H]([C@@H](O)Cc3ccccc3)C2C=CCC1` (some centres not stated): 0.455.
Still for that read-out and setting: the figure for `CO[C@H]1COC(=O)[C@H](C)COC(=O)[C@H](Cc2ccccc2)NC(=O)CC=C[C@H]1C` is -1.04; for `Cc1ccc(S[C@]2(C(=O)NC3CC3)CC(=O)N(Cc3cc(C(F)(F)F)cc(C(F)(F)F)c3)[C@@H]2c2ccc(CO)cc2)cc1` it is 0.182; for `CCCC[C@@H]1C[C@H]1[C@@H](NC(=O)c1cccs1)c1ccc(Cl)cc1` it is -1.26.
With `COC(=O)C(CC#Cc1ccc2c(c1)[C@]1(C(=O)N2)[C@H](C(=O)N2CCCCCCC2)[C@H]2C(=O)O[C@H](c3ccccc3)[C@H](c3ccccc3)N2[C@@H]1c1ccc(O)cc1)C(=O)OC`, the composite z-score is -2.05.
`CC(C)N1CC=CC23O[C@@H]4/C=C\CCCOC(=O)C4[C@H]2C(=O)N(CCO)[C@@H]3C1=O` (some centres not stated) had a composite z-score of -0.508.
With `O=C1O[C@H](c2ccccc2)[C@H](c2ccccc2)N2[C@H]1[C@@H](C(=O)NC[C@H](O)c1ccccc1)[C@]1(C(=O)Nc3ccc(C#CC4=CCCCC4)cc31)[C@H]2c1ccc(OCCO)cc1`, the composite z-score is 0.874.
Same read-out and setting: the figure for `Cc1ccc(S[C@]2(C(=O)NC(C)C)CC(=O)N(C3Cc4ccccc4C3)[C@@H]2c2ccc(CO)cc2)cc1` is 0.686; for `Cc1ccc(S[C@]2(C(=O)NCCCN(C)C)CC(=O)N(Cc3ccccc3)[C@@H]2c2ccc(CO)cc2I)cc1` it is 0.233; for `COc1ccc([C@H]2C[C@H]3C(Br)=C[C@]2(OC)C(=O)[C@]32CO2)cc1` it is -0.278.
The compound `COC(=O)[C@H]1[C@@H]2COc3ccccc3[C@H]2N[C@H]1C(=O)OC` came in with a composite z-score of 0.428.
The same measure, in the same setting: the figure for `C=CC[C@]1(C(N)=O)N=C(c2ccc(OCCCO)cc2)O[C@H]1c1ccccc1CN=[N+]=[N-]` is 1.01; for `CC(C)[Si](OCC[C@H]1O[C@]2(C(=O)N(Cc3ccccc3)c3ccccc32)[C@@H](C)[C@@H]1[Si](C)(C)O)(C(C)C)C(C)C` it is 0.618.
In turn, `CC(C)[Si](OCCCNS(=O)(=O)c1ccc(Br)cc1)(C(C)C)C(C)C` returned a composite z-score of 0.348.
Regarding `C=CCOC(=O)[C@@H]1[C@H]2C(=O)O[C@H](c3ccccc3)[C@H](c3ccccc3)N2[C@H](c2ccc(OCCOC(=O)[C@H]3C[C@H]4C(=O)N[C@@H](CCCCNC(C)=O)C(=O)N4[C@H]3c3ccc(O)cc3)cc2)[C@@]12C(=O)Nc1ccc(I)cc12`, the composite z-score stood at 0.852.
The compound `C[C@]1(C(=O)NCCN2CCOCC2)c2ccccc2C(=O)N(Cc2ccccc2)[C@H]1c1ccc(CO)cc1` showed a composite z-score of -0.665.
Still for that read-out and setting: the figure for `C=CCN(C(=O)C1N(c2ccc(CCO)cc2)C(=O)C2C(C(=O)O)C3C=CC21O3)C(C)(C)C` (configuration not stated) is -1.4; for `CCOC(=O)C[C@H]1[C@H](OC(=O)Cc2ccc3c(c2)OCO3)[C@@H](NC(=O)c2ccc3ccccc3c2)c2cc(OCCCO)ccc2N1C(=O)Cc1ccc(OC)cc1` it is 0.561; for `COc1ccc([Si](C)(C)[C@H]2[C@H](CCO)O[C@@]3(C(=O)N(Cc4ccc(N5CCCCC5=O)cc4)c4ccccc43)[C@@H]2C)cc1` it is 0.903.
The same measure, in the same setting: next, `COc1cc(CO)cc(I)c1O[C@H]1C=C(C(=O)NCCO)C[C@@H](N(CC2CCCCC2)C(=O)c2cc3ccccc3oc2=O)[C@@H]1O`: 1.02; `COC(=O)C1=CC(c2ccc(CO)cc2)=CC(C2CC2)N(Cc2sc3ccccc3c2Cl)C=C1C(=O)OC` (configuration not stated): 0.896.
The compound `CSCC[C@@H]1NC(=O)CC=C[C@@H](C)COC(=O)[C@H](CCSC)NC(=O)CC=C[C@@H](C)COC1=O` registered a composite z-score of 0.017.
Still for that read-out and setting: the figure for `COC(=O)[C@@]1(Cc2ccc(OC)cc2)[C@H]2c3cc(C(=O)N(C)C)n(CCc4ccc(OC)c(Br)c4)c3C[C@H]2CN1C(=O)c1ccccc1` is 0.891; for `COCC(=C=CC[C@H](O)c1ccc(OCCO)cc1)C[C@H](O)c1ccccn1` it is -0.263.
In turn, `O=C(NCc1ccccc1)[C@@]1(Cc2ccccc2)COC(c2ccc(OCCCO)cc2)=N1` displayed a composite z-score of 0.838.
Same read-out and setting: next, `CO[C@@H]1COC(=O)[C@H](C)NC(=O)CC=C[C@@H](C)[C@H](OC)COC(=O)[C@H](C)NC(=O)CC=C[C@H]1C`: 0.38; `CCCC=C(CCC)[C@@H](NS(=O)(=O)c1ccc(C(F)(F)F)cc1)c1ccc(-c2ccccc2)cc1`: 0.694.
Compound `CC(C)(C)OC(=O)CC[C@]1(C(=O)N2CCCCC2)N=C(c2ccc(OCCCO)cc2)O[C@H]1c1ccccc1` gave a composite z-score of 0.985.
In turn, `CC(=O)NCCCC[C@@H]1NC(=O)[C@@H]2C[C@H](C(=O)NCCCCCNC(=O)CS)[C@H](c3ccc(O)cc3)N2C1=O` came in with a composite z-score of -0.786.
Compound `C=CCC(OC(C)=O)[C@@H]1[C@@H](N(Cc2ccc(-c3cccc(C(F)(F)F)c3)o2)C(=O)Cc2ccc(F)cc2)c2cc(OCCCO)ccc2N1C(=O)c1ccc(-c2ccccc2)cc1` (some centres not stated) registered a composite z-score of -0.531.
In turn, `CO[C@]12C=C(Br)[C@@H](C[C@@H]1c1ccccc1)[C@@]1(CO1)C2=O` returned a composite z-score of -0.0226.
Compound `COCCOC(=O)N1C(=O)[C@@]2(c3cc(C#CCC(C(=O)OC)C(=O)OC)ccc31)[C@H](c1ccccc1OCCO)N1[C@H](c3ccccc3)[C@H](c3ccccc3)OC(=O)[C@H]1[C@@H]2C(=O)N1CCCCCCC1` had a composite z-score of 0.744.
The same measure, in the same setting: next, `CCOC(=O)C1=CC[C@@H](c2ccccc2)N(S(=O)(=O)c2ccc(C)cc2)[C@H]1C`: 1.02; `O=C1c2ccccc2[C@](Cc2ccccc2I)(C(=O)NCC(F)(F)F)[C@H](c2ccc(CO)cc2)N1Cc1ccccc1C(F)(F)F`: 0.351.
